Consider 16 sequences from PMC3218832.

Targets include RELARELA (p65 homodimer) (Homo sapiens, UniProt Q04206 1-307); p50p50 homodimer (Homo sapiens, UniProt P19838 7-356); RELB subunit;p50 subunit (Homo sapiens;Homo sapiens, UniProt Q01201;P19838 120-401;7-356).
What all share (experiment): protein binding microarray; high values mean tight binding
Common to all, as to conditions: dsDNA, one strand shown

Another assay concerns the target T1, p52p52 homodimer (Homo sapiens, UniProt Q00653 4-332).
T1 sequence: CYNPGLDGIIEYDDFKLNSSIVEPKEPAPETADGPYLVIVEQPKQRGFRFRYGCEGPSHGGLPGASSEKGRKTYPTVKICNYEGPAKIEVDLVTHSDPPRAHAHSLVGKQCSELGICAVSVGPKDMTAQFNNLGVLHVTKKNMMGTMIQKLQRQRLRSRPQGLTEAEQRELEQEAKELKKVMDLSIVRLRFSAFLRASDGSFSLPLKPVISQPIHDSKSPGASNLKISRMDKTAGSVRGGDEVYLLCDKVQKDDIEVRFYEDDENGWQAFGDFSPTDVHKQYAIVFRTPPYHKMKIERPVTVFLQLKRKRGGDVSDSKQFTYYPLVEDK

The target in assay [1] is RELA (p65) subunit of heterodimer;p50 subunit (Homo sapiens;Homo sapiens, UniProt Q04206;P19838 1-307;7-356).
Sequence of RELA (p65) subunit of heterodimer;p50 subunit (Q04206 1-307, chain 1 of 2): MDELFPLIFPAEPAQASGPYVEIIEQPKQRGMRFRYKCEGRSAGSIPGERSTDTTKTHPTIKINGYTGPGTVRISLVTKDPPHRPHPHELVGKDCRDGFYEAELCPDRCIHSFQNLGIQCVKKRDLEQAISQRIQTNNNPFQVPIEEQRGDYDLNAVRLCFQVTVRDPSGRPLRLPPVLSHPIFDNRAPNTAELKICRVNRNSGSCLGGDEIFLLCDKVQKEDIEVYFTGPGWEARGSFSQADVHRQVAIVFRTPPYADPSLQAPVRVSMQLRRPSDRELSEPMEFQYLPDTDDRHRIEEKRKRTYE
Sequence of RELA (p65) subunit of heterodimer;p50 subunit (P19838 7-356, chain 2 of 2): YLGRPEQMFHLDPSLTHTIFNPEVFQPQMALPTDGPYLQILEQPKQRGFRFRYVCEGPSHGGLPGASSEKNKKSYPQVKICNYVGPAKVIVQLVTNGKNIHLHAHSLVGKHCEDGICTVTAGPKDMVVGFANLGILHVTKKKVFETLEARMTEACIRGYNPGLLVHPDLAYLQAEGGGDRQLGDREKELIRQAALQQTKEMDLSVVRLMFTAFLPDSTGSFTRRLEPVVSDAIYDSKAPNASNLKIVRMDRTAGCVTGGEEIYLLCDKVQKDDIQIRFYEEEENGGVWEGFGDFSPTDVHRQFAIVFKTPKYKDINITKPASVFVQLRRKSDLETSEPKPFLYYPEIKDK
The target of assay [2] is RELA (p65) subunit of heterodimer;p52 subunit (Homo sapiens;Homo sapiens, UniProt Q04206;Q00653 1-307;4-332).
In the next assay the target is T2, RELB subunit;p52 subunit (Homo sapiens;Homo sapiens, UniProt Q01201;Q00653 120-401;4-332).
T2 sequence 1: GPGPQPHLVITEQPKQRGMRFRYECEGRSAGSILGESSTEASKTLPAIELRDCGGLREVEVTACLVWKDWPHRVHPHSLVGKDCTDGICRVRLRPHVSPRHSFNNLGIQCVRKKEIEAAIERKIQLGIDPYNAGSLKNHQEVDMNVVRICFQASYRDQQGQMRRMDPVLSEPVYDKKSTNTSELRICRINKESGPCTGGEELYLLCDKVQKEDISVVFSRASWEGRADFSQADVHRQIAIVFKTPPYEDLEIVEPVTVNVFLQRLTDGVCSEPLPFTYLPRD
T2 sequence 2: T1 sequence

Assay [3] has as its target C-Rel subunit;p50 subunit (Homo sapiens;Homo sapiens, UniProt Q04864;P19838 1-285;7-356).
Assay [4] deals with T3, C-Rel subunit;p52 subunit (Homo sapiens;Homo sapiens, UniProt Q04864;Q00653 1-285;4-332).
T3 sequence 1: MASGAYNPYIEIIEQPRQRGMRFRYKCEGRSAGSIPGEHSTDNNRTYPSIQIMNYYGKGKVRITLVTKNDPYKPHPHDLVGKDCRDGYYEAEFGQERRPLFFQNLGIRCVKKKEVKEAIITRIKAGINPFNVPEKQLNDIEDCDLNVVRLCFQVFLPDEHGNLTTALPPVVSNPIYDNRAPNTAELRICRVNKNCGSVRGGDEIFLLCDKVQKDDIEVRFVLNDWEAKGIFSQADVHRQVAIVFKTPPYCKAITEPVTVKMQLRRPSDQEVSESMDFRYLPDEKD
T3 sequence 2: T1 sequence

Sequence of p50p50 homodimer (P19838 7-356): as the sequence (P19838 7-356, chain 2 of 2) above
Sequence of RELARELA (p65 homodimer) (Q04206 1-307): as the sequence (Q04206 1-307, chain 1 of 2) above

Take AAAAATCCCCT: the binding signal in the assay with RELARELA (p65 homodimer) came out at 2.27 z-score; with p50p50 homodimer it was 1.6 z-score; with p52p52 homodimer, 3.18 z-score; in [1], 2.55 z-score; in assay [2], 2.84 z-score; with RELB subunit;p50 subunit it was 3.22 z-score. For the same sequence, the values for the binding signal (with RELB subunit;p52 subunit; in assay [3]; in assay [4]) were 2.88 z-score, 2.19 z-score and 3.19 z-score, respectively.
For the sequence CAAGGGGTCCT, the binding signal with RELARELA (p65 homodimer) was -0.5 z-score; in the assay with p50p50 homodimer it was -0.988 z-score; in the assay with p52p52 homodimer it was -0.106 z-score; in [1], -1.06 z-score; in [2], -0.546 z-score; with RELB subunit;p50 subunit, -0.595 z-score. Also, the binding signal with RELB subunit;p52 subunit was -0.354 z-score; in assay [3], -0.859 z-score; in assay [4] it was -0.486 z-score.
Take AGGAAACTCCT: the binding signal in the assay with RELARELA (p65 homodimer) was 2.04 z-score; in the assay with p50p50 homodimer, -0.999 z-score; with p52p52 homodimer, -0.404 z-score; in [1] it was -0.105 z-score; in [2] it was -0.54 z-score; in the assay with RELB subunit;p50 subunit it was -0.699 z-score. The binding signal with RELB subunit;p52 subunit is -0.839 z-score; in [3], -0.168 z-score; in [4], -0.211 z-score.
In the case of GGAGGTATCCC, the binding signal is -0.331 z-score in the assay with RELARELA (p65 homodimer); -1.01 z-score with p50p50 homodimer; -0.304 z-score in the assay with p52p52 homodimer; -0.519 z-score in [1]; -0.401 z-score in assay [2]; -0.488 z-score with RELB subunit;p50 subunit. Also, the binding signal was -0.395 z-score in the assay with RELB subunit;p52 subunit, -0.57 z-score in assay [3] and -0.276 z-score in assay [4].
Consider AAGTAGTCCCC, for which the binding signal amounted to 0.275 z-score with RELARELA (p65 homodimer); 1.21 z-score with p50p50 homodimer; 1 z-score with p52p52 homodimer; 1.09 z-score in [1]; 1.01 z-score in [2]; 1.36 z-score with RELB subunit;p50 subunit. For the same sequence, the binding signal stood at 1.04 z-score with RELB subunit;p52 subunit, 1.07 z-score in [3] and 0.58 z-score in [4].
As for GGATAGACCCC, the binding signal is -0.296 z-score with RELARELA (p65 homodimer); -0.324 z-score in the assay with p50p50 homodimer; -0.227 z-score with p52p52 homodimer; -0.111 z-score in [1]; -0.128 z-score in assay [2]; -0.398 z-score with RELB subunit;p50 subunit. Besides, the binding signal was 0.071 z-score in the assay with RELB subunit;p52 subunit, -0.41 z-score in assay [3] and -0.251 z-score in assay [4].
GAAGGTCTCCT: the binding signal with RELARELA (p65 homodimer) was -0.533 z-score; in the assay with p50p50 homodimer, -2.58 z-score; in the assay with p52p52 homodimer, -0.69 z-score; in assay [1], -0.982 z-score; in assay [2], -0.897 z-score; with RELB subunit;p50 subunit, -1.22 z-score. Moreover, the values for the binding signal (with RELB subunit;p52 subunit; in assay [3]; in [4]) were -1.02 z-score, -1.58 z-score and -0.76 z-score, respectively.
Turning to CAGGTTTCCCT, the binding signal in the assay with RELARELA (p65 homodimer) was determined as 0.821 z-score; with p50p50 homodimer it was 1.16 z-score; with p52p52 homodimer, 1.21 z-score; in assay [1] it was 1.39 z-score; in [2], 1.33 z-score; with RELB subunit;p50 subunit, 1.28 z-score. The figures for the binding signal (with RELB subunit;p52 subunit; in assay [3]; in assay [4]) were 1.76 z-score, 1.26 z-score and 0.893 z-score, respectively.
For the sequence GAATGTTTCCC, the binding signal stood at 2.03 z-score with RELARELA (p65 homodimer); 0.423 z-score in the assay with p50p50 homodimer; 0.332 z-score in the assay with p52p52 homodimer; 1.09 z-score in [1]; 0.797 z-score in assay [2]; 0.422 z-score in the assay with RELB subunit;p50 subunit. For the same sequence, the binding signal came to 0.655 z-score in the assay with RELB subunit;p52 subunit, 1.2 z-score in assay [3] and 0.614 z-score in [4].
In the case of CAGGACACCCT, the binding signal with RELARELA (p65 homodimer) was -0.817 z-score; with p50p50 homodimer it was -1.69 z-score; with p52p52 homodimer it was -0.717 z-score; in assay [1], -0.865 z-score; in assay [2], -0.828 z-score; in the assay with RELB subunit;p50 subunit it was -0.795 z-score. The figures for the binding signal (in the assay with RELB subunit;p52 subunit; in assay [3]; in assay [4]) were -0.656 z-score, -1.21 z-score and -0.705 z-score, respectively.
CAGATGACCCC: the binding signal with RELARELA (p65 homodimer) was -0.4 z-score; with p50p50 homodimer it was -0.382 z-score; in the assay with p52p52 homodimer, -0.355 z-score; in assay [1], -0.422 z-score; in [2], -0.386 z-score; with RELB subunit;p50 subunit it was -0.204 z-score. Moreover, the binding signal in the assay with RELB subunit;p52 subunit was -0.302 z-score; in assay [3], -0.754 z-score; in assay [4] it was -0.39 z-score.
Take CGGGTTATCCC: the binding signal with RELARELA (p65 homodimer) turned out to be 1.55 z-score; with p50p50 homodimer it was 0.247 z-score; with p52p52 homodimer, 1.5 z-score; in assay [1], 0.634 z-score; in assay [2], 0.988 z-score; with RELB subunit;p50 subunit, 0.155 z-score. The binding signal is 0.698 z-score with RELB subunit;p52 subunit, 0.306 z-score in assay [3] and 0.791 z-score in [4].
Consider CGAAGTTCCCT, for which the binding signal with RELARELA (p65 homodimer) came to 0.618 z-score; with p50p50 homodimer, 0.819 z-score; with p52p52 homodimer, 0.347 z-score; in assay [1] it was 0.834 z-score; in assay [2], 0.752 z-score; with RELB subunit;p50 subunit, 0.603 z-score. Further, the binding signal in the assay with RELB subunit;p52 subunit was 0.672 z-score; in assay [3], 0.425 z-score; in assay [4] it was 0.379 z-score.
Consider CAGGTTGTCCT, for which the binding signal with RELARELA (p65 homodimer) is -0.115 z-score; with p50p50 homodimer, -0.869 z-score; with p52p52 homodimer it was -0.451 z-score; in assay [1], -0.774 z-score; in assay [2], -0.884 z-score; with RELB subunit;p50 subunit, -0.961 z-score. Moreover, the binding signal is -0.805 z-score in the assay with RELB subunit;p52 subunit, -1.05 z-score in assay [3] and -0.71 z-score in assay [4].
Turning to GAATTCGCCCT, the binding signal in the assay with RELARELA (p65 homodimer) is 0.00849 z-score; in the assay with p50p50 homodimer, -0.928 z-score; with p52p52 homodimer, -0.505 z-score; in assay [1], -0.461 z-score; in [2] it was -0.517 z-score; in the assay with RELB subunit;p50 subunit it was -0.698 z-score. Besides, the binding signal is -0.722 z-score with RELB subunit;p52 subunit, -0.531 z-score in assay [3] and -0.36 z-score in assay [4].
In the case of CGGTATGTCCT, the binding signal in the assay with RELARELA (p65 homodimer) was 0.15 z-score; in the assay with p50p50 homodimer, -0.81 z-score; with p52p52 homodimer, -0.37 z-score; in assay [1], -0.663 z-score; in assay [2] it was -0.702 z-score; in the assay with RELB subunit;p50 subunit, -0.895 z-score. Moreover, the binding signal is -0.675 z-score with RELB subunit;p52 subunit, -0.815 z-score in assay [3] and -0.489 z-score in assay [4].
